The supplement of paper PMC10127200
Counter-ions that a name gives are not always drawn.

Test system: 786-O
Assay: Euclidean distance of Cell Painting phenotypic profile (signed KS, 77 features) to DMSO centroid (dimensionless distance); 5 or 10 uM (library dependent); higher = stronger phenotypic change vs DMSO (phenoactivity)
Conditions: 48 h
In short: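 Five cancer lines, together with a healthy fibroblast line, received library compounds for 48 h at a library-dependent 10 or 5 uM and 0.1% DMSO final. Harmony then derived 77 features from confocal 20X images (9 fields/well) of the stained cells, scoring each as a signed Kolmogorov-Smirnov statistic against same-plate vehicle wells. After plate-position correction, correlation weighting and replicate averaging at the top dose, phenoactivity was taken as each profile's Euclidean distance to the median vehicle profile.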

Row | Structure (SMILES) | Euclidean distance
1 | CCCc1nn(C)c2c(=O)[nH]c(-c3cc(S(=O)(=O)N4CCN(C)CC4)ccc3OCC)nc12 [Sildenafil Mesylate] | 1.12
2 | Cc1cnc(Nc2ccc(N3CCN(C)CC3)cc2)nc1Nc1cccc(S(=O)(=O)NC(C)(C)C)c1 | 3.77
3 | Cc1cc2ncc(C(=O)NCC(C)(C)NCC(=O)N3CCC[C@H]3C#N)cn2n1 [Anagliptin] | 1.08
4 | O=C(OCc1ccccc1)c1ccccc1 [Benzyl benzoate] | 0.857
5 | CO[C@H]1C[C@@H]2CC[C@@H](C)[C@@](O)(O2)C(=O)C(=O)N2CCCC[C@H]2C(=O)O[C@H]([C@H](C)C[C@@H]2CC[C@@H](OC(=O)C(C)(CO)CO)[C@H](OC)C2)CC(=O)[C@H](C)/C=C(\C)[C@@H](O)[C@@H](OC)C(=O)[C@H](C)C[C@H](C)/C=C/C=C/C=C/1C | 3.03
6 | CCS(=O)(=O)c1cccc(-c2cc(C(=O)NC3CCN(C)CC3)c(C)c3[nH]c4ncc(C)cc4c23)c1 | 3.1
7 | NC(=O)c1ccccc1O [Salicylamide] | 1.39
8 | CC(C(=O)O)c1ccc(C(=O)c2cccs2)cc1 (stereo not given) [Suprofen] | 1.32
9 | CCCCCCCCCC(=O)N[C@H]1[C@H](Oc2c3cc4cc2Oc2ccc(cc2Cl)[C@@H](O[C@@H]2O[C@H](CO)[C@@H](O)[C@H](O)[C@H]2NC(C)=O)[C@@H]2NC(=O)[C@H](NC(=O)[C@@H]4NC(=O)[C@H]4NC(=O)[C@@H](Cc5ccc(c(Cl)c5)O3)NC(=O)[C@H](N)c3ccc(O)c(c3)Oc3cc(O)cc4c3)c3ccc(O)c(c3)-c3c(OC4O[C@H](CO)[C@@H](O)[C@H](O)[C@@H]4O)cc(O)cc3[C@@H](C(=O)O)NC2=O)O[C@H](CO)[C@@H](O)[C@@H]1O (stereo not given in full) [Teicoplanin] | 1.09
10 | Cc1cccc(C)c1NC(=O)C1CCCCN1C (stereo not given) [Mepivacaine HCl] | 1.26
11 | Cc1nc2cccc(N)c2c(=O)n1C1CCC(=O)NC1=O (stereo not given) [Avadomide(CC-122)] | 0.872
12 | CC[C@]1(O)C[C@@H]2CN(CCc3c([nH]c4ccccc34)[C@@](C(=O)OC)(c3cc4c(cc3OC)N(C)[C@H]3[C@@](O)(C(=O)OC)[C@H](OC(C)=O)[C@]5(CC)C=CCN6CC[C@]43[C@@H]65)C2)C1 [Vinblastine sulfate] | 3.25
13 | CC1(COc2ccc3c(c2)ncn3-c2ccc3cccc(N4CCC(N)CC4)c3n2)COC1 | 3.62
14 | CCCCNc1ncc(-c2ccc(CN3CCOCC3)cn2)c(NC2CCC(O)CC2)n1 (stereo not given) | 0.709
15 | CC(C[N+](C)(C)C)OC(N)=O (stereo not given) [Bethanechol chloride] | 1.22
16 | CN1CCC(=C2c3ccccc3C=Cc3ccccc32)CC1 [Cyproheptadine hydrochloride] | 0.781
17 | O=C(NCc1ccccc1)c1csc(Nc2ccncn2)n1 [Thiazovivin] | 1.92
18 | CCC[C@@H]1C[C@@H](C(=O)N[C@@H]([C@H]2O[C@H](SC)[C@H](O)[C@@H](O)[C@H]2O)[C@H](C)Cl)N(C)C1 [Clindamycin HCl] | 1.06
19 | Cc1ccsc1/C=C/C1=NCCCN1C [Morantel tartrate] | 0.593
20 | CN(C)c1nc(N(C)C)nc(N(C)C)n1 [Altretamine] | 1.11
21 | c1cnc(N2CCN(Cc3ccc4c(c3)OCO4)CC2)nc1 [Piribedil] | 1.19
22 | Fc1cc(-c2cccc3ncc(-c4cnn(C5CCNCC5)c4)nc23)cc(F)c1CN1CCOCC1 | 2.09
23 | CN(C(=O)c1c(O)c2ccccc2n(C)c1=O)c1ccccc1 [Roquinimex] | 0.929
24 | COc1cccc(CCc2ccccc2OCC(CN(C)C)OC(=O)CCC(=O)O)c1 (stereo not given) [Sarpogrelate hydrochloride] | 0.73
25 | Cc1csc(-c2nnc(Nc3ccc(Oc4ncccc4-c4ccnc(N)n4)cc3)c3ccccc23)c1 | 3.06
26 | N=C(N)NC(=O)c1nc(Cl)c(N)nc1N [Amiloride HCl] | 1.05
27 | CCOC(=O)N1c2ccc(C(F)(F)F)cc2[C@@H](N(Cc2cc(C(F)(F)F)cc(C(F)(F)F)c2)C(=O)OC)C[C@H]1CC [Torcetrapib] | 1.3
28 | CC(C)C(=O)Oc1ccc(CO)cc1[C@H](CCN(C(C)C)C(C)C)c1ccccc1 [Fesoterodine Fumarate] | 0.902
29 | CC1(C)S[C@@H]2[C@H](NC(=O)[C@H](N)c3ccccc3)C(=O)N2[C@H]1C(=O)O [Ampicillin sodium] | 1.18
30 | CCCCCOC(=O)Nc1nc(=O)n([C@@H]2O[C@H](C)[C@@H](O)[C@H]2O)cc1F [Capecitabine] | 1.77
